Data on 25 compounds can be found in PubChem BioAssay AID1565 (Sanford-Burnham Center for Chemical Genomics, 2009).

The whole screen tested about 290,000 compounds, of which about 3,200 (1.1%) were called active. Only a selection was taken, and actives are over-represented in it overall. Unmarked numbers belong to inactive results. Rule as the data show it: active = inhibition above about 60%; inactive = the rest.

The assay deals with Phosphoethanolamine/phosphocholine phosphatase (Homo sapiens) (UniProt Q8TCT1). Nature of the assay: PubChem AID 1565. Particulars: recombinant PHOSPHO1, absorbance phosphatase assay; at 13.3 µM; active compounds read high.
Chain of Phosphoethanolamine/phosphocholine phosphatase (Homo sapiens) (Q8TCT1 whole entry, looked up): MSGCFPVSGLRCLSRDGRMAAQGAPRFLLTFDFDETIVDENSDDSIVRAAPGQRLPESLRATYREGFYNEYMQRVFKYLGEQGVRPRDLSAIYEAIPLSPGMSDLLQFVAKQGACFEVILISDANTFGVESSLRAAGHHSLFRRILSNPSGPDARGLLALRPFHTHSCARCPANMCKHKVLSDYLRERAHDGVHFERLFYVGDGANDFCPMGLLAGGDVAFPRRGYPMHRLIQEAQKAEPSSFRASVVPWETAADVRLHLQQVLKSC
Take `COC(=O)N(c1ccc(OC)cc1)P1(=S)OCCC(C)O1` (stereo not given): the inhibition was 65.4% (active).
For `Cc1ccc(-n2c(-c3ccc([N+](=O)[O-])cc3)nc3ccccc3c2=O)cc1`, the inhibition is -3.5%.
In the case of `C[N+]12CN3CN(CN(C3)C1)C2` it was -34.4%.
To `COc1ccccc1N=Nc1c(O)[nH]c(=S)[nH]c1=O` belongs 11.7%; to `CCN(CC)CCOC(=O)c1cc2cc(COC)ccc2o1`, 94.9% (active).
As to `Cc1nc2ccccn2c1P(=S)(N1CCCCC1)N1CCCCC1`, the inhibition was 15.2%.
In the case of `CCOC(=O)c1c(-c2ccccc2)oc2ccc(OC(=O)N(C)C)cc12`, the inhibition is -3.7%.
Turning to `COc1cccc(CN2CCCC(C(=O)c3ccccc3SC)C2)c1O` (stereo not given), the inhibition was 12.9%.
In the case of `Cc1cc(=O)oc2c(C)c(OCC(=O)N3CCN(Cc4ccc5c(c4)OCO5)CC3)ccc12`, the inhibition was 27.9%.
In the case of `O=[N+]([O-])c1ccc(C2C3C(c4ccccc4)=NC4(CCCCC4)N32)cc1` (stereo not given) it was 64.6% (active); in that of `O=c1c2ccccc2nc(-c2ccccc2)n1-c1ccccn1`, 32.4%.
In the case of `Cc1cccc(NC(=O)N2CC3CC(C2)c2cccc(=O)n2C3)c1` (stereo not given), the inhibition was 41.8%.
In the case of `COc1cccc(N2C(=O)NC(=O)/C(=C\c3ccc([N+](=O)[O-])s3)C2=O)c1` it was -60.1%; in that of `CC(C)(C)c1ccc(OC(=O)N2CCCCC2)cc1`, 27.4%; in that of `COc1ccc(N2C(=O)/C(=C/c3ccco3)C(=O)NC2=S)cc1`, -112%.
Regarding `O=C(O)c1ccccc1NC(=O)C1C2CCC(O2)C1C(=O)O` (stereo not given), the inhibition is 28.7%.
In the case of `COc1ccccc1N=C1SCCCN1C` it was 85.5% (active).
Consider `O=c1c2ccccc2nc(/C=C/c2ccc(F)cc2)n1-c1ccccc1O`, for which the inhibition is 38.1%.
For the compound `COc1ccc(Br)cc1CNCCc1cccc(Cl)c1`, the inhibition was 13.9%.
With `O=c1[nH]c(CN2CC=C(c3ccccc3)CC2)nc2scc(-c3cccs3)c12`, the inhibition was 50.8%.
To `O=c1c2ccccc2nc(-c2ccco2)n1-c1ccc(Br)cn1` belongs -3.3%.
Consider `COCc1cc(OC(=O)N(C)C)nc(-c2ccc(C)c(Cl)c2)n1`, for which the inhibition is 20.3%.
For the compound `Cc1ccc(-c2nc3ccccc3c(=O)n2-c2ccc(Br)cn2)cc1`, the inhibition was 68.6% (active).
To `c1ccc(CCNC2CCCCCC2)cc1` belongs 31.6%; to `CC1=CC(=Cc2sc3ccccc3[n+]2C)C=C(C)O1`, 5.9%.

As usually defined, the inhibition is the drop in the measured response relative to a control, in per cent.
